Bioassay records: PubChem BioAssay, Broad Institute
An excerpt weighted towards active compounds, which were near 3.1% of everything screened.
Env fusion inh: HIV envelope-mediated fusion inhibition. AID 651610. inhibition, % at 12.3 µM. actives 1.1% (n = 360,000). HeLa-JRFL Env/CEM21 cell fusion, luciferase;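 active = mean replicate inhibition score of at least 50 and every replicate individually at or above 50; inconclusive = only one of the two criteria met; inactive = mean below 50 and not all replicates reaching 50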
miR-122 sensor: inhibitors of miR-122 in Huh7 cells; Huh7 miR-122 Renilla luciferase sensor, 48 h; neutral wells = 0, positive control = 100; activation (reporter increase), % at 12.5 µM; actives 0.3% (n = 340,000);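 active = mean replicate activation score at least 90 and every replicate individually at or above 90; inconclusive = only one of the two criteria met; inactive = neither criterion met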;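 note: higher luciferase means less miR-122 activity so hits act as miR-122 inhibitors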
EWS-Fli inh: blocks EWS/Fli oncoprotein-driven transcription | A673 NR0B1-luciferase reporter, viability-normalised | inhibition, % at 12.6 µM | actives 0.67% (n = 350,000) | AID 651661;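 active = mean inhibition of at least 50% after viability correction, with every replicate also passing that limit; inconclusive = mean reaches 50% but only one of two replicates passes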;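 note: firefly luciferase signal divided by Alamar Blue viability fluorescence both relative to DMSO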
GSIS activator: primary screen for activators of insulin secretion dependent on glucose, INS-1E cells, GLuc reporter luminescence; INS-1E GLuc reporter insulin secretion, 2-3 h; activation, % at 16.6 µM; actives 0.61% (n = 370,000);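 active = lowest replicate activation of at least 40%, so every replicate reaches that level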
C2C12 statin: suppressors of simvastatin-induced myotoxicity in C2C12 myotubes; actives 0.78% (n = 330,000); ATP luminescence, 48 h; scaled: DMSO 0, geranylgeraniol control 100; AID 602340; rescue of ATP level, % at 7.49 µM;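 active = mean ATP rescue above about 67%, or every replicate alone reaching that limit, limit read from the data, passing the limit was not always enough; inconclusive = no clear call, values can overlap the other calls; inactive = mean under the limit and some replicate under it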;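 note: myotubes were challenged with 10 µM simvastatin during compound exposure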
PAX8 reporter: PAX8 transcriptional activity inhibition; inhibition, % at 12.6 µM; RMG-I TPO-luciferase reporter, SteadyGlo, 24 h; actives 1.2% (n = 360,000);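 active = mean replicate inhibition at least 60% with every replicate also reaching 60%; inconclusive = only one of the two criteria is met; inactive = mean below 60% and not all replicates reaching 60%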;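 note: luciferase light reporting Pax8 driven TPO promoter activity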
Hits are given with their value; i = inactive; ? = inconclusive; nt = no result shown.

SMILES	Env fusion inh	miR-122 sensor	EWS-Fli inh	GSIS activator	C2C12 statin	PAX8 reporter
COc1ccccc1-c1cc(C(F)(F)F)nc(S(=O)(=O)CCCC(=O)N2CCOCC2)n1	nt	i	nt	nt	90	nt
COc1ccc(S(=O)(=O)N(C)C[C@@H]2Oc3ccc(N(C)C)cc3C(=O)N([C@@H](C)CO)C[C@@H]2C)cc1	i	i	i	i	i	i
COC(=O)C1=C(C)N(Cc2ccccc2)C(=S)NC1c1ccc(Br)cc1 (stereo not drawn)	i	nt	i	i	nt	i
CCn1c(CSc2nc3ccccc3[nH]2)n[nH]c1=S	nt	i	i	i	101	nt
Cc1ccc(CSC(Nc2ccc(F)cc2)=C(C#N)C#N)cc1	68	nt	i	nt	nt	?
Cc1cc(S(=O)(=O)NCC2CC2)c(Cl)cc1Cl	i	104.8	i	i	i	i
COC(=O)C1=C(C)N(Cc2ccccc2)C(=S)N[C@H]1c1ccc(Br)cc1	67	i	i	i	i	i
CCCOc1ccc(C2C(=O)N(C3CCCCC3)CC(=O)N2C2CC2)cc1OC (stereo not drawn)	nt	nt	nt	i	nt	nt
CC(C)N1CCc2c(sc(NC(=O)c3ccc([N+](=O)[O-])o3)c2C(N)=O)C1	106	i	i	i	i	96
C[C@@H]1CN([C@H](C)CO)C(=O)c2cc(NC(=O)Nc3ccc(C(F)(F)F)cc3)ccc2O[C@@H](C)CCCCO[C@H]1CN(C)S(=O)(=O)c1ccc(Cl)cc1	i	i	i	i	nt	88
C[C@@H]1CCCCO[C@@H](CN(C)C(=O)Cc2ccccc2)[C@@H](C)CN([C@@H](C)CO)C(=O)c2cc(NS(C)(=O)=O)ccc2O1	i	i	i	i	i	i
COc1cccc(-c2ccc3c(c2)[C@@H]2[C@@H](CCN2C(=O)Nc2ccccc2OC)[C@@H](CO)N3C)c1	nt	i	i	i	i	i
CCOC(=O)C1=C(C(C)=O)C(c2cccnc2)C(C#N)=C(N)O1 (stereo not drawn)	nt	i	nt	nt	118.3	nt
Cc1ccccc1-c1cnc2c(c1)C(=O)N([C@@H](C)CO)C[C@H](C)[C@@H](CN(C)C(=O)CC1CC1)O2	i	i	i	i	i	i
CCN(c1ccccc1)S(=O)(=O)c1ccc(OC)c(OC)c1	nt	i	i	55.3	nt	nt
CC(C)NC(=O)C1(C)CCN1Cc1cccc(C#N)c1 (stereo not drawn)	i	nt	i	43.0	i	i
CCOC(=O)Nc1cc(NC(=O)OCC)c(C)nc1C	i	nt	i	i	nt	i
C[C@H](CO)N1C[C@H](C)[C@@H](CN(C)C(=O)Nc2ccc3c(c2)OCO3)Oc2ccc(NS(=O)(=O)c3cn(C)cn3)cc2CC1=O	i	i	i	i	i	i
Cc1ccc(-c2ccc([C@H]3[C@@H](CO)N4C(=O)CN(C(=O)Nc5cccc(F)c5)C[C@H]34)cc2)cc1	nt	nt	i	i	nt	nt
CO[C@@H]1CN(C)C(=O)c2cc(NC(C)=O)ccc2OC[C@H](C)N(Cc2cc(F)ccc2F)C[C@@H]1C	i	i	i	i	i	i
CO[C@H]1CN(C)C(=O)c2cc(NC(=O)c3nc4ccccc4s3)ccc2OC[C@H](C)NC[C@H]1C	nt	nt	i	i	i	i
NS(=O)(=O)c1ccc(Sc2nc3ccccc3s2)c([N+](=O)[O-])c1	73	i	i	nt	nt	78
C[C@@H]1CN([C@H](C)CO)C(=O)c2cc(NS(=O)(=O)c3ccccc3)ccc2O[C@@H](C)CCCCO[C@@H]1CN(C)Cc1ccc(C(F)(F)F)cc1	i	i	i	i	nt	101.7
CCC(C)N(C(=O)COC(=O)COc1c(C)cc(C)cc1C)C1CCS(=O)(=O)C1 (stereo not drawn)	i	nt	i	i	i	i
Cc1cccc(CNc2ncnc3ccc(-c4ccc5c(c4)OCCO5)cc23)c1	80.3	i	i	i	i	80.2
CO[C@H]1CN(C)C(=O)c2ccc(NS(=O)(=O)c3ccc(C)cc3)cc2OC[C@H](C)NC[C@H]1C	nt	i	i	i	i	nt
COC(=O)[C@@H]1[C@@H](CO)[C@@H]2Cn3c(ccc(-c4ccccc4F)c3=O)[C@@H]2N1C(=O)c1ccccn1	nt	nt	i	i	i	nt
CN1c2ccc(-c3cccc(C#N)c3)cc2[C@H]2[C@H](CCN2S(=O)(=O)c2cccc(F)c2)[C@H]1CO	nt	i	i	i	i	i
O=C(C[C@@H]1CC[C@@H]2[C@H](COC[C@@H](O)CN2Cc2ccc(Cl)cc2)O1)NCCc1ccccc1	i	i	i	i	i	i
CC(=O)c1cc(F)c(N2CCCCCC2)cc1C	i	i	nt	nt	i	i
